Rows were chosen to be rich in hits. Some 4.5% of all compounds tested hit in one or more screens of this group.
GRK2 aptamer HTS: inhibitors of human GRK2 displacing RNA aptamer. P25098. bead flow cytometry, FAM-aptamer displacement from GRK2. inhibition of aptamer binding, % at 10 µM. hit rate 0.59% among 330,000;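 active = inhibition of aptamer binding above 40%, roughly 3 SD of noise, on plates passing a quality check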;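 note: median bead fluorescence of bound FAM aptamer so fluorescent compounds give negative values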
Efflux pump inh: blocks antifungal efflux pumps in multiplex yeast assay | S. cerevisiae Candida pump triplex, Nile Red efflux | inhibition, % at 10 µM | hit rate 0.44% among 330,000 | AID 485275;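 active = plate passing quality check with inhibition over a set limit, or well fluorescence over plate mean plus 4 SD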;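 note: Nile Red retained in pooled yeast measured as flow cytometry median fluorescence; 0% = buffer negative control and 100% = Enniatin B positive control; higher means more Nile Red kept so more efflux inhibition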
ALR inh: inhibitors of human sulfhydryl oxidase ALR; hit rate 3.8% among 290,000; purified ALR, DTT oxidation, H2O2 HRP-luminol luminescence; inhibition, % (test concentration not listed);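 active = mean replicate inhibition above about 79%, with every replicate also reaching it, limit read from the data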
HDAC3 inh: blocks human histone deacetylase 3. inhibition, % at 8.3 µM. O15379. AID 2718. hit rate 0.15% among 320,000. recombinant HDAC3, fluorogenic peptide/trypsin coupled, fluorescence; in the data active = inhibition above about 26%, passing the limit was not always enough
Target sequence (O15379 whole entry, looked up): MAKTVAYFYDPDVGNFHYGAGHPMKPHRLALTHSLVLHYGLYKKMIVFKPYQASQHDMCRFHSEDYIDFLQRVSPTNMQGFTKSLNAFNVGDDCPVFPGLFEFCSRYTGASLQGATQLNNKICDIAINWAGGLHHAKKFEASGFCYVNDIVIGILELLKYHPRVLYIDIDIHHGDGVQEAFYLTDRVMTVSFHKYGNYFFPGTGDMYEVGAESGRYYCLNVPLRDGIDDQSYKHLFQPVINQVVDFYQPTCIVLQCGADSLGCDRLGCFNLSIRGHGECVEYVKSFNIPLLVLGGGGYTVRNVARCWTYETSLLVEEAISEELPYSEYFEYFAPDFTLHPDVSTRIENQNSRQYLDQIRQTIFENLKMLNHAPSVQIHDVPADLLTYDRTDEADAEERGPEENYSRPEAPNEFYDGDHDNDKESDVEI
Rtt109 Vps75: C. albicans Rtt109 histone acetyltransferase inhibition; inhibition, % at 34.9 µM; hit rate 0.16% among 330,000; AID 540336; purified Rtt109/Vps75, ThioGlo CoA-SH fluorescence, 4 h;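 active = inhibition of at least 50% in every replicate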
Rce1 inhib: yeast Ras-converting enzyme inhibition; Q03530; yeast membranes, quenched prenylated peptide cleavage fluorescence; calls only; hit rate 0.27% among 290,000; AID 2563;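 active = fall in fluorescence gain of 50% or more versus controls, with final raw signal at or below 3038400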;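 note: plate controls were neutral control wells for no effect and wells lacking membranes for full effect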
* hit, by the source's call; i = inactive; ? = inconclusive; . = no result shown; + = active, no number.

SMILES	GRK2 aptamer HTS	Efflux pump inh	ALR inh	HDAC3 inh	Rtt109 Vps75	Rce1 inhib
OC(CN(Cc1ccccc1)Cc1ccccc1)c1ccccc1 (stereo not drawn)	.	.	.	.	-7	.
CCOc1cc(/C=C2\SC(=S)N(C(C(=O)O)c3ccccc3)C2=O)ccc1O (stereo not drawn)	5	0	100*	12	30	i
C=CCn1c(SCC(=O)c2ccc(O)c(O)c2)nnc1-c1ccc(C)cc1	3	0	65	-2	0	.
CCSc1nc2c(c(-c3ccc(C)o3)c1C#N)CCCC2	0	0	83*	5	-3	i
CCc1ccc(NS(=O)(=O)c2ccc3[nH]cc(C(=O)N4CCc5ccccc54)c(=O)c3c2)cc1	41*	0	-1	-2	-3	i
O=C(O)/C=C\C(=O)Nc1ccc(N2CCN(c3ccc(F)cc3)CC2)cc1	5	0	98*	2	0	i
COc1ccc2ccccc2c1C1CC(=O)N2CN(Cc3ccco3)CSC2=C1C#N (stereo not drawn)	0	0	-89	44*	4	i
Cc1ccc(OCC(=O)NCCNC(=O)c2cccnc2)cc1C	1	0	0	-7	8	i
COc1ccc2[nH]cc(CCNS(=O)(=O)c3ccccc3)c2c1	0	0	95*	2	-1	i
Cc1cccc(NC(=O)COC(=O)CCc2c[nH]c3ccccc23)c1	1	0	-1	6	-8	.
CN(Cc1ccon1)C(=O)C1CCN(C2CCN(CCCc3ccccc3)CC2)CC1	0	0	-8	-2	15	i
CCOC(=O)c1c(C)[nH]c2ccc(O)cc12	0	0	34	6	-3	i
Oc1ccc(Nc2nc(Cl)nc(NCc3ccco3)n2)cc1	0	0	99*	0	2	i
COc1ccc(N2CCN(Cc3nc(N)nc(N4CCCc5ccccc54)n3)CC2)cc1	0	0	87*	1	16	i
COc1ccc(CCNC(=O)CS(=O)Cc2nc(-c3ccccc3Cl)oc2C)cc1OC (stereo not drawn)	0	0	98*	2	8	i
COc1ccc(CCN2CC(C(=O)N(C)Cc3ccccc3OC)CCC2=O)cc1 (stereo not drawn)	2	0	-18	-1	-1	i
CCc1ccc(-c2nc(CS(=O)CC(=O)NCCN3CCCCCC3)c(C)o2)cc1 (stereo not drawn)	0	0	100*	1	14	i
O=C(O)c1ccc(N(c2ccccc2)c2ccccc2)cc1	0	0	99*	-79	13	.
CC(Oc1ccc(S(=O)(=O)N2CCCC2)cc1[N+](=O)[O-])C(=O)N(C)c1ccccc1 (stereo not drawn)	3	0	-5	1	-3	i
COc1ccccc1/C=C1\SC(=S)N(NS(=O)(=O)c2ccccc2)C1=O	0	0	0	4	-8	i
CC1=CC(=O)C=C(C)C1=NOC(=O)c1cccc([N+](=O)[O-])c1	0	0	100*	0	2	i
CCCCCCC(=O)N/N=C/c1ccco1	0	0	97*	-2	0	i
Oc1ccc(Br)cc1C=Nc1ccc(Cl)cc1	3	0	-18	-1	-1	i
CN1CCc2nc(SCC(=O)Nc3ccc(F)cc3)c(C#N)cc2C1	57*	0	99*	7	.	i
CC1=C(C#N)C(=O)N(C2CCS(=O)(=O)C2)C(=O)/C1=C\c1ccco1 (stereo not drawn)	100*	0	15	5	.	i
SMILES	GRK2 aptamer HTS	Efflux pump inh	ALR inh	HDAC3 inh	Rtt109 Vps75	Rce1 inhib
CC(C)c1nc(SCC(=O)c2ccc(F)cc2)c2ccccc2n1	1	0	99*	.	-168	i
Cc1cc(C)cc(N2C(=O)CSC2c2ccccn2)c1 (stereo not drawn)	0	0	99*	0	4	i
O=C(O)c1cc2c(ccc3ccccc32)oc1=O	0	0	-9	-73	-475	+
Cc1ccc2cc3c(NS(=O)(=O)c4cccc5nonc45)nn(CC(C)C)c3nc2c1	1	0	98*	?	35	i
O=C(CCNS(=O)(=O)c1ccccc1C(F)(F)F)N1CCN(c2ccccc2O)CC1	0	0	99*	4	12	i
CC(C)C[C@H](NC(=O)OC(C)(C)C)c1nnc(SCC(=O)Nc2ccc(Br)cc2)o1	0	0	-5	1	-2	i
CN1CCN(C(=O)CCCN2C(=O)/C(=C/c3ccccc3)SC2=S)CC1	0	1	3	3	23	i
Cc1cc2nn(-c3cccc4ccccc34)nc2cc1NC(=O)c1cccs1	0	0	2	-6	3	+
O=S(=O)(Nc1nc2ccccc2nc1Nc1cccc(S(=O)(=O)N2CCCCC2)c1)c1ccccc1	0	0	0	-5	7	i
Cc1csc(=O)n1CC(=O)OCC(=O)NC(C)c1ccc(F)cc1 (stereo not drawn)	0	0	-1	-2	4	.
O=C(OCCc1ccccc1)c1cc(O)c(O)c(O)c1	0	0	99*	3	4	i
COc1ccc(NC(=O)CSc2nccn2Cc2ccc(F)cc2)cc1	3	0	24	-3	-5	i
C#CCOCCOCCOCCNc1nc(N2CCN(C(=O)CCCCCCCCCCNC(=O)[C@H]([C@@H](C)CC)n3cc(CCCCN=C(N)N)nn3)CC2)nc(N2CCN(C(=O)CCCCCCCCCCNC(=O)[C@H](CCCCN)n3cc(C[C@@H](C)CC)nn3)CC2)n1	0	85*	-28	22	.	.
COc1ccc(NC(=S)N(C(C)C)C2CCN(C(C)C)CC2)cc1Cl	0	0	-13	8	.	i
O=C1c2cccnc2C(=O)N1Cc1ccc(S(=O)(=O)N2CCOc3ccccc32)cc1	2	0	-8	-6	1	i
O=C(Cn1c(=O)oc2cc(S(=O)(=O)N3CCc4ccccc43)ccc21)N1CCCCC1	0	0	88*	7	11	i
O=C(COC(=O)c1c[nH]c2ccccc12)NC1CCCCC1	0	0	33	-1	0	.
CCOc1cccc(CN2CCCC(C(=O)c3cccc(C(F)(F)F)c3)C2)c1O (stereo not drawn)	4	0	43	7	18	i
C/C=C(\C)CN1CCC(n2nccc2NC(=O)CCCc2ccccc2)CC1	0	0	-7	-5	1	i
Cc1ccc(CNC(=O)[C@H](C)NC(=O)C2CCN(C(=O)[C@@H]3CCCN3C(=O)OC(C)(C)C)CC2)cc1	0	0	-7	1	2	i
CCOc1ccc(N(CC(=O)N2CCCCCC2)S(C)(=O)=O)cc1	0	0	-2	3	-5	i
COc1ccc(NC2CCCN(C(=O)C3=NN(C)C(=O)CC3)C2)cc1OC (stereo not drawn)	26	0	98*	-5	-11	i
